Laboratory results: PubChem BioAssay (NCATS)
Inconclusive results are not listed. Where a call stands in place of a potency, no number is given. Values without a mark were called inactive. Calls of active or inactive are those of the source. Calls follow the shape of the dose curve; as a rule, active = well fitted inhibition curve with a large enough effect; inconclusive = small, poorly fitted or top-dose-only effect; inactive = flat fitted curve, though single readings scatter.

Legend:
[1] = molecular target: Glutathione peroxidase 1 (Homo sapiens) (UniProt P07203); test: Primary qHTS Assay for Inhibitors of Recombinant Selenoprotein Glutathione Peroxidase 1 (GPX1) (AID 1845191); also: nearly all actives have a fitted effect of over 65% in size; also: potency is read from the fitted curve at half-maximal effect
Chain of Glutathione peroxidase 1 (Homo sapiens) (P07203 whole entry, looked up): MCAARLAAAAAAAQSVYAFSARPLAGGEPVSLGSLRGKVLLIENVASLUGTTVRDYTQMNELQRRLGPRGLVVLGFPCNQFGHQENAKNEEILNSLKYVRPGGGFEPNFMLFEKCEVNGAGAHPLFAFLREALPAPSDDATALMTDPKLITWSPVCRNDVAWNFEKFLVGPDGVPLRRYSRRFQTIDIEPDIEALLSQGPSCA
Outline: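 GPX1 10 nM, GR 100 nM, GSH 1 mM, NADPH 0.5 mM, CHP 0.5 mM (final). 30-min cpd preincubation, RT. Ex340/Em450 read t=0, t=15 min.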

[2] = molecular target: Phospholipid hydroperoxide glutathione peroxidase GPX4 (Homo sapiens) (UniProt P36969); test: Primary qHTS Assay for Inhibitors of Recombinant Selenoprotein Glutathione Peroxidase 4 (GPX4) (AID 1845192); also: nearly all actives have a fitted effect of over 65% in size; also: potency is read from the fitted curve at half-maximal effect
Chain of Phospholipid hydroperoxide glutathione peroxidase GPX4 (Homo sapiens) (P36969 whole entry, looked up): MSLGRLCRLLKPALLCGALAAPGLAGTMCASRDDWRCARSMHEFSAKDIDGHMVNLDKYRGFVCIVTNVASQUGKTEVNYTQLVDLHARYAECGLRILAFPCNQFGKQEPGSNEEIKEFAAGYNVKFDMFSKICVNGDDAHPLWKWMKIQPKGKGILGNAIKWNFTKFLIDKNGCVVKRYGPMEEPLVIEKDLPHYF
Outline: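 qHTS, GR-coupled: GPX4 200 nM + cpd 30 min RT → GSH 1 mM, NADPH 0.5 mM, GR 100 nM → CHP 0.5 mM start; fluor 340/450 at t0 and t15 min; no-enzyme wells as control.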

[3] = qHTS profiling for inhibitors of Plasmodium falciparum proliferation (AID 504749); also: nearly all actives have a fitted effect of over 60% in size; details: P. falciparum in erythrocytes, SYBR Green DNA, 72 h
Outline: (§1)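 Fluorescence of SYBR Green-bound parasite DNA, read at 485/535 nm, served as the growth measure. Infected erythrocytes were cultured with compound 72 h; artemisinin (0.29 uM) and DMSO wells defined the normalization range.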

[4] = system: 3D7; test: as above; details: P. falciparum in erythrocytes, SYBR Green DNA, 72 h; series mostly up to 28.7 µM
Outline: as §1

[5] = system: 7G8; test: as above; details: P. falciparum in erythrocytes, SYBR Green DNA, 72 h; series mostly up to 28.7 µM
Outline: as §1

[6] = at 28.7 µM (top of the series), parasite line A
[7] = at 28.7 µM (top of the series), parasite line B

For `O=C1CCC(=O)N1CO`, which Potency [1] is on record?
Its Potency is “inactive”.

And the Potency [2]?
The Potency was “inactive”.

And the activity, negative = inhibition [3, 6]?
The activity, negative = inhibition was -2.35%.

And the activity, negative = inhibition [3, 7]?
Its activity, negative = inhibition is 7.84%.

And the Potency [4]?
The Potency was “inactive”.

And the Potency [5]?
The Potency was “inactive”.

What does the source list for `Cc1ncc(C[n+]2csc(CCOP(=O)(O)OP(=O)(O)O)c2C)c(N)n1`?
activity, negative = inhibition [1]: -4.18% [at 0.4 µM]; activity change, negative = inhibition [2]: -9.41% [at 0.409 µM]; activity, negative = inhibition [3, 6]: -0.174%; activity, negative = inhibition [3, 7]: 5.83%; Potency [4]: inactive; Potency [5]: inactive

What does the source list for `C=C(C)C1CC=C(C)CC1` (configuration not stated)?
Potency [1]: inactive; Potency [2]: inactive; activity, negative = inhibition [3, 6]: 7.1%; activity, negative = inhibition [3, 7]: 5.88%; Potency [4]: inactive; Potency [5]: inactive

For `O=C(NNCS(=O)(=O)O)c1ccncc1`, which Potency [1] is on record?
Its Potency is 5.7 µM (active).

And the Potency [2]?
The Potency was 3.98 µM (active).

What about the activity, negative = inhibition [3, 6] of the same compound?
Its activity, negative = inhibition is 13.1%.

And the activity, negative = inhibition [3, 7]?
The activity, negative = inhibition was 6.08%.

What about the Potency [4] of the same compound?
The Potency was “inactive”.

And the Potency [5]?
The Potency was “inactive”.

Which Potency [1] does the source give for `COC(=O)CCC[N+](C)(C)C` here?
The Potency was “inactive”.

What about the Potency [2] of the same compound?
Its Potency is “inactive”.

What about the activity, negative = inhibition [3, 6] of the same compound?
The activity, negative = inhibition was 18.8%.

What about the activity, negative = inhibition [3, 7] of the same compound?
Its activity, negative = inhibition is 3.25%.

What about the Potency [4] of the same compound?
The Potency was “inactive”.

And the Potency [5]?
The Potency was “inactive”.

What does the source list for `NC(=O)[C@H]1O[C@@H](O)[C@H](O)[C@@H](O)[C@@H]1O`?
Potency [1]: inactive; Potency [2]: inactive; activity, negative = inhibition [3, 6]: 12.1%; activity, negative = inhibition [3, 7]: 13.4%; Potency [4]: inactive; Potency [5]: inactive

For `FC(F)(F)C(F)(F)C(F)(F)C(F)(F)C(F)(F)C(F)(F)F`, which Potency [1] is on record?
The Potency was “inactive”.

And the Potency [2]?
Its Potency is “inactive”.

What about the activity, negative = inhibition [3, 6] of the same compound?
Its activity, negative = inhibition is 2.24%.

What about the activity, negative = inhibition [3, 7] of the same compound?
Its activity, negative = inhibition is 2.03%.

And the Potency [4]?
Its Potency is “inactive”.

And the Potency [5]?
Its Potency is “inactive”.

Which Potency [1] does the source give for `CC(/C=C/C=C(\C)C(=O)O[C@@H]1O[C@H](CO[C@@H]2O[C@H](CO)[C@@H](O)[C@H](O)[C@H]2O)[C@@H](O)[C@H](O)[C@H]1O)=C\C=C\C=C(C)\C=C\C=C(/C)C(=O)O[C@@H]1O[C@H](CO[C@@H]2O[C@H](CO)[C@@H](O)[C@H](O)[C@H]2O)[C@@H](O)[C@H](O)[C@H]1O` here?
Its Potency is “inactive”.

And the Potency [2]?
Its Potency is “inactive”.

And the activity, negative = inhibition [3, 6]?
The activity, negative = inhibition was 7.84%.

What about the activity, negative = inhibition [3, 7] of the same compound?
The activity, negative = inhibition was -1.1%.

What about the Potency [4] of the same compound?
The Potency was “inactive”.

And the Potency [5]?
Its Potency is “inactive”.

Which results are given for `O=C1c2ccccc2C(=O)c2c1ccc(O)c2O`?
Potency [1]: inactive; Potency [2]: inactive; activity, negative = inhibition [3, 6]: 4.44%; activity, negative = inhibition [3, 7]: -3.93%; Potency [4]: inactive; Potency [5]: inactive

With `CN1C(=O)OC(C)(C)C1=O` as the compound, how does the Potency [1] read?
The Potency was “inactive”.

What about the Potency [2] of the same compound?
The Potency was “inactive”.

And the activity, negative = inhibition ([3]; at 12.8 µM (top of the series), parasite line A)?
Its activity, negative = inhibition is -13.9%.

What about the activity, negative = inhibition ([3]; at 12.8 µM (top of the series), parasite line B) of the same compound?
Its activity, negative = inhibition is 4.58%.

And the Potency [4]?
Its Potency is “inactive”.

And the Potency [5]?
The Potency was “inactive”.

What does the source list for `CC(=O)[O][Al][O]C(C)=O`?
activity, negative = inhibition [1]: -5.17% [at 9.52 µM]; activity change, negative = inhibition [2]: -11.7% [at 9.73 µM]; activity, negative = inhibition [3, 6]: 4.56%; activity, negative = inhibition [3, 7]: 3.22%; Potency [4]: inactive; Potency [5]: inactive

With `Cc1ncc(COP(=O)(O)O)c(CN)c1O` as the compound, how does the Potency [1] read?
The Potency was “inactive”.

And the Potency [2]?
Its Potency is “inactive”.

And the activity, negative = inhibition [3, 6]?
The activity, negative = inhibition was -3.16%.

What about the activity, negative = inhibition [3, 7] of the same compound?
Its activity, negative = inhibition is 3.16%.

What about the Potency [4] of the same compound?
Its Potency is “inactive”.

And the Potency [5]?
The Potency was “inactive”.
